Bioassay records from PubChem BioAssay.
The list is not random: actives were taken first. Their share in the collection is about 2.9%.
GALC G270D up = A Novel Cell-Based Assay to Identify Small Molecules for B -Galactocerebrosidase; Potency, µM (highest dose often 57.5 µM), hits mostly activators; 145M-Twi-hGALC-G270D cells (Twitcher mouse brain line with human GALC G270D), HMU-beta-Gal fluorescence, 48 h; AID 1159614, 2016; P54803; 45,000 tested, 0.1% active; also: potency is read from the fitted curve at half-maximal effect; 0% is about no effect; nearly all actives have a fitted effect of over 65% in size
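Fluorogenic HMU-b-Gal hydrolysis (0.1 mM final, pH 5.2 citrate-phosphate with 1 mg/mL sodium taurocholate; carbonate stop buffer) measures mutant GALC activity after compound treatment of live 145M-Twi Twitcher brain cells stably carrying human GALC-G270D, with wild-type GALC line alongside; activation sought.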
GPR32 ag = qHTS for Agonists of Human Resolvin D1 Receptor DRV1; activation, % at 76.9 µM; 48,000 tested, 2.5% active; Probable G-protein coupled receptor 32 (Homo sapiens), O75388; CHO-K1 GPR32 beta-arrestin PathHunter luminescence, 90 min; zero percent set by DMSO-only wells;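 active = activation of at least 60% and not above a set upper limit, about 1 call in 100 departs from these limits; inconclusive = activation of 40% to 60%, or above that upper limit; inactive = activation under 40%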; also: 0% is about no effect
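Luminescent readout of beta-Gal complementation quantifies ligand-induced beta-arrestin association with GPR32 in CHO-K1 cells; 90 min compound incubation at 37 °C, detection 1 h at room temperature.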
OvCa metastasis = Primary qHTS assay for Inhibitors of ovarian cancer metastasis using an organotypic tumor microenvironment (TME) model. SKOV3ip1-GFP adhesion/invasion on 3D omental model, fluorescence. Potency, µM (doses to about 45.8 µM), inactives show at the top dose activity change, negative = inhibition, hits mostly inhibitors. 46,000 tested, 0.1% active. AID 1963576, 2024;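 also: potency is read from the fitted curve at half-maximal effect; plate controls were DMSO wells for no effect and tomatine positive control wells for full effect; nearly all actives have a fitted effect of over 65% in size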
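Primary human omental fibroblast/mesothelial 3D culture pre-formed 48 h. SKOV3ip1-GFP cells added with compounds (0.36-46 umol/L), incubated 2 h RT/16 h 37 C, fixed; GFP cells quantified at 488/509 nm.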
FH mod = Identification of activators of human fumarate hydratase by quantitative high-throughput screening. Fumarate hydratase, mitochondrial (Homo sapiens), P07954. FH coupled MDH/diaphorase resazurin fluorescence, 15 min. Potency, µM (series often up to 79.9 µM), for inactives: at the highest dose activity change, negative = inhibition, usual class: inhibitors. 54,000 tested, 0.22% active. AID 1347055, 2019; also: potency is read from the fitted curve at half-maximal effect; % is scaled to controls: 0 for no effect and ±100 for the full control effect; the screen sought activators but most active calls are inhibition curves; nearly all actives have a fitted effect of over 45% in size
Target sequence (P07954 whole entry, looked up): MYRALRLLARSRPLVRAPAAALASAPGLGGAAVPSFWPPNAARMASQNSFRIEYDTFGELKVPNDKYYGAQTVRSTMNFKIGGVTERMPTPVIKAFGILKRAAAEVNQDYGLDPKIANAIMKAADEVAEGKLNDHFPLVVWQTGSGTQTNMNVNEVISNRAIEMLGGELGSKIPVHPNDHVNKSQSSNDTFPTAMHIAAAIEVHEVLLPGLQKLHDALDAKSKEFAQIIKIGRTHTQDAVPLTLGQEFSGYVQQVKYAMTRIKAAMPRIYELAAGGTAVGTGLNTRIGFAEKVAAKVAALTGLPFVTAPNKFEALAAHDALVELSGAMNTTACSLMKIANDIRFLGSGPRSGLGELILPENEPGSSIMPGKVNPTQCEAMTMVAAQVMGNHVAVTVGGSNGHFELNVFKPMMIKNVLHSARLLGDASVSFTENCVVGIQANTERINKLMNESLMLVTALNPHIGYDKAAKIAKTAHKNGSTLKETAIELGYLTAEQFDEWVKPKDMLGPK
Active calls of the source: *; i = inactive; ? = inconclusive; . = no result given; ! = repeats disagree; [ ] = dose if it differs, or a comment. Unless noted, calls follow the shape of the dose curve; as a rule, active = well fitted curve in the direction sought with a large enough effect; inconclusive = small, poorly fitted or top-dose-only effect, or another doubt; inactive = no such curve, though single readings can be large; an effect the other way counts as inactive or inconclusive.

SMILES | GALC G270D up | GPR32 ag | OvCa metastasis | FH mod
COc1cc(NC(=O)CN(c2cc(C)cc(C)c2)S(=O)(=O)c2c(C)[nH]c(=O)[nH]c2=O)cc(OC)c1 | i | 11.5 | 0.7% | -5.0%
CCOc1ccc(Nc2ncnc3c2cnn3-c2ccc(F)cc2)cc1 | i | 7.0 | 3.2% | -0.2%
COc1ccc(NS(=O)(=O)c2ccc3[nH]c4c(c3c2)CCCCCC4)cc1 | i | 74.5* | -7.7% | ?
COc1ccc(NC(=O)C(=O)Nc2ccc3nc4n(c(=O)c3c2)CCCCC4)c(OC)c1 | i | -7.7 | ? | 3.0%
C[C@@H]1CCCN1CCc1cc2cc(-c3ccc(C#N)cc3)ccc2o1 | . | . | . | -2.9%
CCOC(=O)c1noc2ncn(CC(=O)Nc3ccc(C)c(F)c3)c(=O)c12 | i | 76.0* | 28.7% | -9.0%
CCNc1nc(NCc2ccc(F)cc2)c2cnn(C)c2n1 | i | 72.2* | -2.2% | 1.0%
COc1ccc(Cl)cc1N(C)C(=O)C(=O)Nc1ccc2nc3n(c(=O)c2c1)CCCCC3 | i | 80.4* | 1.1% | -8.1%
Cc1ccc(C)c(NC(=O)Nc2cccc(-c3cn4cccnc4n3)c2)c1 | i | 79.7* | i | 3.3%
CC(C)c1nnc(NC(=O)c2nc(SCc3ccc(F)cc3)ncc2Cl)s1 | i | 109.1* | 6.9% | -4.8%
CCC(C(=O)OCCN1CCOC(c2ccccc2)C1C)c1ccccc1 (configuration not stated) | i | 61.8* | . | -4.8%[53.3 µM]
CCOc1cc(C(=O)Nc2ccc(NC(=O)c3cc4ccccc4o3)c(OC)c2)cc(OCC)c1OCC | i | 105.2* | ? | -3.1%
C[C@@]1(C2CCCC2)Cc2cc(OCC(=O)O)c(Cl)c(Cl)c2C1=O | . | -17.2 | . | ?
C=CC(C)(O)CC[C@@H]1[C@@]2(C)CCCC(C)(C)C2CC[C@@]1(C)O (some centres not stated) | . | . | . | -8.7%
CC(=O)Nc1ccc(NS(=O)(=O)c2ccc3[nH]c4c(c3c2)CCCCC4)cc1 | i | 80.0* | -10.0% | ?
O=C(Nc1ccc(F)c(Cl)c1)C1CCCN1S(=O)(=O)c1ccc(F)cc1 (configuration not stated) | i | 83.3* | 4.2% | -5.3%
Cc1cc(C)c2c(N)c(C(=O)NCc3ccc(Cl)cc3)sc2n1 | . | . | . | -6.7%
COc1ccccc1NC(=O)CN1C(=O)CCSc2ccccc21 | i | -6.8 | i | -37.3%
Cc1cc(-c2cc(O)ccc2Cl)cc2nnc(Nc3ccc(OCCN4CCCC4)cc3)nc12 | . | . | . | 0.4%
O=C(Nc1ccc(F)cc1)c1ccc(Cn2nc(N3CCN(c4ccccc4)CC3)ccc2=O)o1 | i | -2.0 | i | -26.1%
Cc1ccc(C)c(-n2nnc(C(=O)Nc3ccc(Br)cc3)c2C)c1 | i | 26.0 | -5.0% | -15.0%
COc1ccc(NC(=O)c2sc3nc4c(cc3c2N)CCCCCC4)cc1 | i | 73.8* | ? | -26.5%
COc1ccc(OC)c(NC(=O)CSc2c3c(nc4ccccc24)CCCC3)c1 | i | -25.1 | ? | ?
Cc1ccc(OCC(=O)Nc2nnc(SCc3cc(=O)c4ccccc4[nH]3)s2)cc1 | i | 120.2* | 2.1% | -4.2%
Nc1nc(Cl)nc2c1ncn2[C@@H]1O[C@H](COP(=O)(O)OP(=O)(O)OP(=O)(O)O)C(O)[C@H]1O (some centres not stated) | . | . | . | -14.0%[53.3 µM]
O=C(CCC1CCN(Cc2ccccc2)CC1)c1ccc2c(c1)NCCCC2 | i | 81.2* | . | ?
CCC1CCc2nc3sc(C(=O)Nc4cccc(C(F)(F)F)c4)c(N)c3cc2C1 (configuration not stated) | 10µM* | 21.0 | 2.2% | -4.0%
C=C[C@](C)(CC/C=C(\C)C(=O)O)O[C@@H]1OC[C@H](O)[C@H](O)[C@H]1O | . | . | . | -2.8%[53.3 µM]
